Compound activity (PubChem BioAssay)
TRHR enhancer-1: allosterically enhances the human TRH receptor; actives 0.66% (n = 360,000); enhancement, % at 2 µM; TRHR cells, fluo-8 calcium fluorescence, EC20 TRH enhancement; P34981; in the data active = enhancement above about 30%
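Enhancer read-out: after compound pinning and an initial kinetic agonist-mode read, an EC20 of TRH (10 nM final) was injected and fluo-8 calcium signal (Ex 480/Em 530) followed at 1 s/cycle for 100 cycles in TRHR-expressing cells.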
TRHR agonist-1: TRH receptor (human) agonism | AID 493084 | actives 0.18% (n = 360,000) | TRHR cells, calcium flux fluo-8, FDSS agonist mode | activation, % at 2 µM; in the data active = activation above about 30%
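Agonist-mode FDSS calcium read (Ex 480/Em 530, 1 s cycles) in 1536-well TRHR cells with fluo-8 dye, after 10-cycle baseline and 23 nL compound addition; TRH at EC20 (10 nM final) added afterwards for the enhancer phase.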
USP1-UAF1 inh: inhibitors of human USP1/UAF1 deubiquitinase. actives 0.23% (n = 390,000). O94782. Potency, µM (highest dose often 57.1 µM), most hits filed as inhibitors. recombinant USP1/UAF1, Ub-Rhodamine cleavage fluorescence; also: nearly all actives have a fitted effect of over 60% in size
Target sequence (O94782 whole entry, looked up): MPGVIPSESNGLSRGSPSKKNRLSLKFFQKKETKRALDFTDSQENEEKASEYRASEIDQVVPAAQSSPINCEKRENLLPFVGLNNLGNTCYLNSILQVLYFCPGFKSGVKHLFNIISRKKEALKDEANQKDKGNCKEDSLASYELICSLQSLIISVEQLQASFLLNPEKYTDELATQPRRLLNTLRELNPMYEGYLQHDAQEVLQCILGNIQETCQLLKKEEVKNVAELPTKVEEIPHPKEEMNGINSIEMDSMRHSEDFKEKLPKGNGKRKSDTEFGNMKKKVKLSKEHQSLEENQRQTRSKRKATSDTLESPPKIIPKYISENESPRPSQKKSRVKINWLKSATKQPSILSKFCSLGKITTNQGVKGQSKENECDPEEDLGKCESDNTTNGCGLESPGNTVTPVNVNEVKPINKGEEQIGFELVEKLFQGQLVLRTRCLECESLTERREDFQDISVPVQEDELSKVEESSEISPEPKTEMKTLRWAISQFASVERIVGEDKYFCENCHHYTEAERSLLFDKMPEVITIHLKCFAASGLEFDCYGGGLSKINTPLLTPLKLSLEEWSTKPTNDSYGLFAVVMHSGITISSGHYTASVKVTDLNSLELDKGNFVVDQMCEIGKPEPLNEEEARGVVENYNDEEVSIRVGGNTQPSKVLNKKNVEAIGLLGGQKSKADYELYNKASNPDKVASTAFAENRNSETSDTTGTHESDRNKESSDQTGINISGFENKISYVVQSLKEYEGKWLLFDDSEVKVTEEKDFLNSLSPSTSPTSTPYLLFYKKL
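In this screen, compounds sit with the deubiquitinase complex (1nM) for 15 min at room temperature before Ub-Rho is added at 150nM final. Fluorescence rise is then followed for 6 reads every 60 seconds.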
D1 agonist: agonists of human D1 dopamine receptor; P21728; HEK293 T-REx D1 cells, calcium flux, agonist mode; activation, % at 2 µM; actives 1% (n = 360,000); AID 504660; in the data active = activation above about 30%
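Agonism was scored from calcium flux recorded over 180 s (1 read/s) after pintool compound addition, following a 10-cycle baseline. Cells were inducible force-coupled HEK293 TREx D1, plated overnight at 30 C and loaded with no-wash calcium dye.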
D1 antag: blocks dopamine activation of the human D1 receptor; AID 504652; activity change, negative = inhibition, % at 10 µM; HEK293 TREx D1 cells, calcium flux, dopamine EC80; active compounds read low; actives 3.2% (n = 360,000); in the data active = activity change below about -30%
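Using tetracycline-induced force-coupled D1 Hek293 cells and a calcium dye, signals were followed for 180 s after compound, then for 180 s after EC80 dopamine, to detect inhibitors.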
D1 potentiator: potentiators of human D1 dopamine receptor. HEK293 TREx D1 cells, calcium flux, dopamine EC20 potentiation. potentiation, % at 10 µM. actives 0.036% (n = 360,000). AID 504651; in the data active = potentiation above about 30%
TRHR enhancer-2: human TRH receptor allosteric enhancement confirmation; shares compounds with TRHR enhancer-1; TRH receptor cell assay, enhancer confirmation qHTS; activity change, negative = inhibition, % at 46.1 µM; 970 tested, under 10 active; AID 493076;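 also: compound effect scored on response to added TRH at EC20 of 10 nM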
TRHR agonist-2: human TRH receptor agonism confirmation | shares compounds with TRHR enhancer-1 | TRHR-expressing cells, agonist activation read-out | Potency, µM (highest dose often 46.1 µM), actives largely listed as activators | actives 8% (n = 970) | AID 493078; also: nearly all actives have a fitted effect of over 75% in size
Of the large screens only hits and unclear results are named; the others gave an inactive call (follow-up assays come after a bar, where shown). Only some compounds are listed: those with a hit (about 4.4% of all), similar ones and a draw of the others. Unless noted, calls follow the shape of the dose curve; as a rule, active = well fitted curve in the direction sought with a large enough effect; inconclusive = small, poorly fitted or top-dose-only effect, or another doubt; inactive = no such curve, though single readings can be large; an effect the other way counts as inactive or inconclusive.

Cc1ccc2nc(-c3ccc(NC(=O)COC(=O)c4cncc(Br)c4)cc3)sc2c1	TRHR enhancer-1 44 | TRHR enhancer-2 inactive | TRHR agonist-2 inactive
CC(=O)Nc1cc(-c2ccccc2)nn1Cc1cccc(Cl)c1	USP1-UAF1 inh inconclusive
CCN(C(=O)CSc1nc2ccccc2n1CC(=O)Nc1cccc(C#N)c1)c1ccccc1	none
COc1ccc(S(=O)(=O)c2nnn(-c3cccc(Cl)c3)c2N)cc1	none
Cc1cc(N2CCN(C(=O)c3ccco3)CC2)c2ccccc2n1	none
COC(=O)c1c(-c2cccc(OC)c2)csc1N	none
COc1nc(-c2ccccc2)ccc1-c1noc(-c2cccnc2)n1	TRHR enhancer-1 46 | TRHR enhancer-2 inactive | TRHR agonist-2 inactive
C#CCn1cnc2c(cnn2-c2ccc(F)cc2)c1=O	none
Cc1ccc(NC(=O)c2cc(S(=O)(=O)N3CCCC3)cn2C)cc1C	TRHR enhancer-1 47 | TRHR enhancer-2 inactive | TRHR agonist-2 inactive
COc1cccc(/C=N/NC(=O)c2c(C)nc3ccc(Br)cn23)c1O	TRHR agonist-1 35 | TRHR enhancer-2 inactive | TRHR agonist-2 inconclusive
COc1ccccc1-n1c(C)nc(=O)c(-c2ccccc2)c1C	none
Cc1cc(C(=O)NCCc2ccc(Cl)cc2)c2c(C)nn(-c3cccc(F)c3)c2n1	none
CCOc1c(Cl)cc(CNc2ccc(N3CCCC3)cc2)cc1OC	none
Cc1c(Cl)cccc1NC(=O)N1CCC(CN2CCCC2)CC1	none
Cc1ccc(C)c(NC(=O)CSc2ncc3c(n2)-c2cc(Cl)ccc2N(Cc2ccccc2F)S3(=O)=O)c1	none
COC(=O)c1ccccc1NC(=O)CCCn1nc([N+](=O)[O-])c(Br)c1C	none | TRHR enhancer-2 inactive | TRHR agonist-2 inactive
O=C(NCCc1csc2nc(-c3ccccc3F)nn12)c1ccccc1C(F)(F)F	none
CC(=N/O)/C(C)=N\NC(=O)c1ccccn1	TRHR enhancer-1 59.7 | TRHR enhancer-2 inactive | TRHR agonist-2 inactive
COC(=O)c1ccccc1NC(=O)Cn1nc(C(F)(F)F)c2c1CCCC2	TRHR enhancer-1 57 | TRHR enhancer-2 inactive | TRHR agonist-2 inactive
Cc1ccc(NC(=O)NN2CCN(C)CC2)cc1C	TRHR enhancer-1 41 | TRHR enhancer-2 inactive | TRHR agonist-2 inactive
N#C/C(=C\c1ccc(/C=C(/C#N)c2nn(CCO)c(N)c2C#N)cc1)c1nn(CCO)c(N)c1C#N	none
COc1ccc(NC2CCCN(C(=O)CSc3ccncc3)C2)cc1 (configuration not stated)	TRHR enhancer-1 82.9 | TRHR enhancer-2 inactive | TRHR agonist-2 inactive
O=C(Nc1cc(C(F)(F)F)ccc1N1CCOCC1)C1CC1	TRHR enhancer-1 49 | TRHR enhancer-2 inactive | TRHR agonist-2 inactive
Cc1cc(C)cc(Nc2cc(=O)n(C3CCCCC3)c(=O)[nH]2)c1	none
CCOC(=O)c1cc(-c2ccc(OC)cc2)n(CCC(=O)NCc2ccc(OC)cc2)c1C	none
CC1=NN(c2ccc(C(=O)O)cc2)C(=O)CC1	TRHR enhancer-1 44 | TRHR enhancer-2 inactive | TRHR agonist-2 inactive
Cc1ccc(C2CC(=O)n3nc(-c4ccc(F)cc4)nc3S2)cc1 (configuration not stated)	none
O=C(NCc1ccc(Cl)cc1)C(=O)Nc1ccc(Br)cc1	none
CCOC(=O)C1=C(CNCCc2ccc(Cl)cc2)NC(=O)NC1c1ccc2c(c1)OCO2 (configuration not stated)	TRHR enhancer-1 41 | TRHR enhancer-2 inactive | TRHR agonist-2 inconclusive
